# Source: PubChem BioAssay (Tox21)
# Unmarked numbers belong to inactive results. Records with an inconclusive call do not appear. Where a call stands in place of a potency, no number is given. Active and inactive are the calls of the source. Unless noted, calls come from the whole dose curve; as a rule, active = well fitted curve in the direction sought with a large enough effect in the repeat runs; inconclusive = weak or mixed curves; inactive = no such curve, though single readings can be large; an effect the other way counts as inactive or inconclusive.
# How the values were obtained:
# [1] = qHTS assay to identify small molecule antagonists of the estrogen related receptor (ERR) signaling pathway from Tox21 library - cell viability counter screen (AID 1224834); note: nearly all actives have a fitted effect of over 30% in size; note: potency is the fitted concentration of half-maximal effect
# Procedure, shortened: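 Viability readout (CellTiter-Fluor fluorescence, 30 min at 37 C) multiplexed with the ERR assay; cells treated 17.5 h at 37 C with compounds delivered in DMSO.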
# [2] = target: Luciferin 4-monooxygenase (Photinus pyralis) (UniProt P08659); assay: qHTS assay to identify small molecule inhibitors of firefly luciferase (AID 1224835); note: nearly all actives have a fitted effect of over 25% in size; note: potency is the fitted concentration of half-maximal effect
# Procedure, shortened: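 Biochemical qHTS: compounds run as interplate titrations against purified firefly enzyme, with D-luciferin and ATP each at its KM concentration. Light output recorded by CCD imaging.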
# [3] = qHTS assay to identify small molecule agonists of the constitutive androstane receptor (CAR) signaling pathway - cell viability counter screen (AID 1224836); note: series mostly up to about 92 µM; nearly all actives have a fitted effect of over 45% in size
# Procedure, shortened: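 Cells were seeded and incubated 4 hrs. Compounds were added across 15 concentrations together with PK11195 at 0.75 uM final. Plates were incubated 23 hrs at 37 C. CellTiter-Fluor was added and fluorescence measured.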
# [4] = qHTS assay to identify small molecule antagonists of the constitutive androstane receptor (CAR) signaling pathway - cell viability counter screen (AID 1224837); note: series mostly up to about 92 µM; nearly all actives have a fitted effect of over 45% in size
# Procedure, shortened: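 Fluorescence from CellTiter-Fluor served as the viability signal. Human hepatoma HepG2 cells stably bearing hCAR and CYP2B6-2.2kb received compound plus CITCO (50 nM final) for 23 hr.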
# [5] = target: Nuclear receptor subfamily 1 group I member 3 (Homo sapiens) (UniProt Q14994); assay: qHTS assay to identify small molecule antagonists of the constitutive androstane receptor (CAR) signaling pathway (AID 1224838);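 note: HepG2 cells stably expressing hCAR with CYP2B6 luciferase reporter stimulated by CITCO; nearly all actives have a fitted effect of over 40% in size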
# Procedure, shortened: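 Quantitative HTS in double-stable HepG2-CYP2B6-hCAR cells. After 4 h plating, cells get compound (15 concentrations) and CITCO at 50 nM final, incubate 24 h at 37 C, then ONE-Glo luminescence is read.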
# [6] = target: Nuclear receptor subfamily 1 group I member 3 (Homo sapiens) (UniProt Q14994); assay: qHTS assay to identify small molecule agonists of the constitutive androstane receptor (CAR) signaling pathway (AID 1224839); note: nearly all actives have a fitted effect of over 15% in size; note: potency is the fitted concentration of half-maximal effect;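 for activation: HepG2 cells stably carrying human CAR and a CYP2B6 luciferase reporter; series mostly up to about 92 µM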
# Procedure, shortened: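 Cells were plated and incubated 4 hrs, then dosed with compounds at 15 concentrations. PK11195 was added to 0.75 uM final. After 24 hrs at 37 C, luciferase luminescence was measured.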
# [7] = qHTS assay to identify small molecule antagonists of the estrogen related receptor signaling pathway with the pleiotropic PPARgamma coactivator (PGC) from Tox21 10K library - cell viability counter screen (AID 1224840; active = well fitted cell-killing curve with a large enough effect in the repeat runs, not every such curve was filed as active; note: nearly all actives have a fitted effect of over 40% in size)
# Procedure, shortened: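 Compounds in DMSO, alongside positive and negative controls, were pinned onto PGC/ERR cells (2,000 per well). Exposure lasted 17.5 hours at 37 C, followed by a 30-minute CellTiter-Fluor incubation and fluorescence reading.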
# [8] = target: Thyrotropin receptor (Homo sapiens) (UniProt P16473); assay: qHTS assay to identify small molecule agonists of the thyroid stimulating hormone receptor (TSHR) signaling pathway (AID 1224843; calls by dose curve; note: nearly all actives have a fitted effect of over 45% in size; note: potency is the fitted concentration of half-maximal effect)
# Procedure, shortened: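 TSHR-HEK293 cells in agonist mode, 30 min room-temperature step, then cAMP measured by competitive HTRF (cAMP-d2 with anti-cAMP cryptate) after 1 h at room temperature. Tested at 15 concentrations in triplicate.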
# [9] = qHTS assay to identify small molecule agonists of the hypoxia (HIF-1) signaling pathway - cell viability counter screen (AID 1224844; calls by dose curve; note: nearly all actives have a fitted effect of over 50% in size)
# Procedure, shortened: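 Luminescent ATP content (CellTiter-Glo, 30 min, room temperature) served as the viability measure in HRE-bla ME-180 cells exposed to compounds for 17 hrs in low-serum medium (0.5% dialyzed FBS).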
# [10] = qHTS assay to identify small molecule agonists of H2AX (AID 1224845; active = well fitted activation curve with a large enough effect in the signal ratio in the repeat runs, not every such curve was filed as active; the % refers to the signal ratio)
# Procedure, shortened: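 Wild-type CHO-K1 cells, plated overnight, exposed 3hr at 37C to 15 concentrations (0.76% DMSO final). Lysed, then HTRF anti-pH2AX (S139) cryptate and anti-H2AX-d2 antibodies, 24 hr room temperature; 665/620 nm emission read.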
# [11] = qHTS assay to identify small molecule agonists of the hypoxia (HIF-1) signaling pathway (AID 1224846; active = well fitted activation curve with a large enough effect in the signal ratio in the repeat runs, not every such curve was filed as active; the % refers to the signal ratio)
# Procedure, shortened: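 Measured by blue/green FRET after loading CCF4-AM: beta-lactamase expressed from a hypoxia response element in ME-180 cells. Test agents were delivered in DMSO and left 17 hrs; cells had been plated 5 hrs earlier in low-serum (0.5% dialyzed FBS) medium.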
# [12] = qHTS assay to identify small molecule agonists of H2AX - cell viability counter screen (AID 1224847; calls by dose curve; note: nearly all actives have a fitted effect of over 30% in size; note: potency is the fitted concentration of half-maximal effect)
# Procedure, shortened: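 Cytotoxicity counter screen in wild-type CHO-K1 cells: a 3 hr compound treatment at 37C across 15 concentrations, followed by CellTiter-Glo luminescence to gauge viable cells.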
# [13] = qHTS RealTime-Glo MT Cell Viability Assay in HepG2 cells - 24 hour (AID 1224867); note: nearly all actives have a fitted effect of over 50% in size
# Procedure, shortened: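 Viability was tracked continuously by NanoLuc luminescence from prosubstrate reduced by living HepG2 cells, at successive time points over 40 h of compound exposure. Cells with reagent were preincubated 5 h at 37 °C before compound addition.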
# [14] = qHTS RealTime-Glo MT Cell Viability Assay in HEK293 cells - 32 hour (AID 1224868); note: top concentration of the series differs between compounds; nearly all actives have a fitted effect of over 50% in size
# Procedure, shortened: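 Viability tracked continuously by luminescence as live cells reduce a prosubstrate for NanoLuc; HEK293 cells preincubated 5 h, compound-treated at 37 C, and read at 0, 8, 16, 24, 32 and 40 h.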
# [15] = A CellTox Green Cytotoxicity Assay to monitor cytotoxicity in HEK293 cells - 0 hour (AID 1224869); note: nearly all actives have a fitted effect of over 50% in size
# Procedure, shortened: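 Each value comes from one timepoint of a single continuous run in which HEK293 cells with CellTox Green were exposed to compound for up to 40 h at 37 C, dye fluorescence rising with cell death.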
# [16] = qHTS RealTime-Glo MT Cell Viability Assay in HepG2 cells - 40 hour (AID 1224870); note: nearly all actives have a fitted effect of over 50% in size
# Procedure, shortened: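 HepG2 cells (600/well) mixed with RealTime-Glo MT reagent, settled 5 h at 37 C/5% CO2 before compound addition. Nonlytic NanoLuc luminescence from viable-cell prosubstrate reduction read repeatedly during 40 h treatment at 37 C.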
# Thyrotropin receptor (Homo sapiens), sequence (P16473 whole entry, looked up): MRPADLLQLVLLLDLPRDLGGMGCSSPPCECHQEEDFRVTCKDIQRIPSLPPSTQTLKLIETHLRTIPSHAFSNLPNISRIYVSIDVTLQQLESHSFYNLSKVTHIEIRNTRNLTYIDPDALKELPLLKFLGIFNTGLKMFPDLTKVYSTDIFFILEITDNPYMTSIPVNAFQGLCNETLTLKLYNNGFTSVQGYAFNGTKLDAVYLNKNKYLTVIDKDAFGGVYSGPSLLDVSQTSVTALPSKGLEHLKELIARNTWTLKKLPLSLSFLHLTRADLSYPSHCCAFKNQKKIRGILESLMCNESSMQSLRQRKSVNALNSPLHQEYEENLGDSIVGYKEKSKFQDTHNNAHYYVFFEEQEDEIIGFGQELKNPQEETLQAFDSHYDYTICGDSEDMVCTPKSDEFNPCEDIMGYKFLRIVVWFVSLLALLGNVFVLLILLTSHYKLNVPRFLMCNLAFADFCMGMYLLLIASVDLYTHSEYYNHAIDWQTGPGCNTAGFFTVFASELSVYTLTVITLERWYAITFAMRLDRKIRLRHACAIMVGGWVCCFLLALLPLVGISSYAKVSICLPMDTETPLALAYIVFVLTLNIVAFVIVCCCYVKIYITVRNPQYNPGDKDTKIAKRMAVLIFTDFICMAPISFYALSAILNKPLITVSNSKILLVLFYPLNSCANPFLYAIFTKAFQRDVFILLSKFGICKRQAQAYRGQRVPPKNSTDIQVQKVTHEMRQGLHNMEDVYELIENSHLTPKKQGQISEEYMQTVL
# Nuclear receptor subfamily 1 group I member 3 (Homo sapiens), sequence (Q14994 whole entry, looked up): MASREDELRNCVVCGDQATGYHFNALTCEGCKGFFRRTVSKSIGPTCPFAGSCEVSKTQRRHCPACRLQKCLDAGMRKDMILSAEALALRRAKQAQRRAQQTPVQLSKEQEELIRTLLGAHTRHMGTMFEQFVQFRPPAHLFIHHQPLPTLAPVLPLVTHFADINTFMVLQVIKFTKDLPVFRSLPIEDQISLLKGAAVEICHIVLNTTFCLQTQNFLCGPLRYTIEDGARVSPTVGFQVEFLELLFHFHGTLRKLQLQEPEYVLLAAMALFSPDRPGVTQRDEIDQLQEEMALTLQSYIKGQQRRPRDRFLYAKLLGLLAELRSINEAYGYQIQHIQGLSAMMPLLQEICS
# Luciferin 4-monooxygenase (Photinus pyralis), sequence (P08659 whole entry, looked up): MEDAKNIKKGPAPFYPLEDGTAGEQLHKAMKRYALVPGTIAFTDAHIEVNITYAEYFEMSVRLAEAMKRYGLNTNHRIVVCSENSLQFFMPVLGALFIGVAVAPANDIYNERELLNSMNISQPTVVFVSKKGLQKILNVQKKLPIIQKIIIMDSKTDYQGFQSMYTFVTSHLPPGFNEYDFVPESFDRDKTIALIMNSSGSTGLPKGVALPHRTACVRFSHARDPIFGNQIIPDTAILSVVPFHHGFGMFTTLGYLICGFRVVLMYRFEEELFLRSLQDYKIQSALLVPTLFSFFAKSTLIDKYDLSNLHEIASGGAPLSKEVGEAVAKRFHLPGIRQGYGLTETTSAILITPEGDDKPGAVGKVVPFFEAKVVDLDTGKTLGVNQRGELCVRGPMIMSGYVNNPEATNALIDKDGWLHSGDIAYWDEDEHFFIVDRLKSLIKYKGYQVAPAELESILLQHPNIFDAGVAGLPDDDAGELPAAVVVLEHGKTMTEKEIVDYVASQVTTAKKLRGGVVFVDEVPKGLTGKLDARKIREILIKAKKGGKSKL
Compound,Potency [1],Potency [2],Potency [3],Potency [4],Potency [5],Potency [6],Potency [7],Potency [8],Potency [9],Potency [10],outcome [11],Potency [12],Potency [13],Potency [14],Potency [15],Potency [16]
ClC(Cl)Br,inactive,inactive,inactive,inactive,inactive,inactive,inactive,inactive,inactive,inactive,inactive,inactive,inactive,inactive,inactive,inactive
Cc1nc(N)nc(N)n1,inactive,inactive,inactive,inactive,inactive,inactive,inactive,inactive,inactive,inactive,inactive,inactive,–,inactive,inactive,inactive
CCCSP(=O)(OCC)Oc1ccc(Br)cc1Cl (centres undefined),inactive,inactive,inactive,inactive,inactive,13.3 µM (active),inactive,inactive,inactive,inactive,inactive,inactive,inactive,inactive,inactive,inactive
Cc1cccc(C#N)c1,inactive,inactive,inactive,inactive,inactive,inactive,inactive,inactive,inactive,inactive,inactive,inactive,inactive,inactive,inactive,inactive
CC(=O)CC(c1ccc(Cl)cc1)c1c(O)c2ccccc2oc1=O (centres undefined),inactive,inactive,inactive,inactive,inactive,inactive,inactive,inactive,inactive,–,inactive,–,inactive,inactive,inactive,inactive
O=[N+]([O-])c1cc(Cl)c(Cl)c(Cl)c1,inactive,inactive,inactive,inactive,inactive,inactive,inactive,inactive,inactive,–,inactive,inactive,–,inactive,inactive,inactive
O=C(N[C@H]1CN2CCC1CC2)c1cc2ccoc2cn1,inactive,inactive,inactive,inactive,inactive,inactive,inactive,inactive,–,inactive,inactive,inactive,inactive,inactive,inactive,inactive
CCC1(c2ccccc2)C(=O)N=C(O)NC1=O (centres undefined),inactive,inactive,inactive,inactive,inactive,inactive,inactive,inactive,inactive,inactive,inactive,inactive,inactive,inactive,inactive,inactive
ClCC(Cl)Cl,inactive,inactive,inactive,inactive,inactive,inactive,inactive,inactive,inactive,inactive,inactive,inactive,inactive,inactive,inactive,inactive
CCOP(=O)(OCC)OP(=O)(OCC)OCC,inactive,inactive,inactive,inactive,inactive,inactive,inactive,inactive,inactive,inactive,inactive,inactive,–,inactive,inactive,inactive
CCCCOC(=O)c1ccccc1C(=O)O,inactive,inactive,inactive,inactive,inactive,inactive,inactive,inactive,–,inactive,inactive,inactive,inactive,inactive,inactive,inactive
Clc1cccc(N2CCNCC2)c1,inactive,inactive,inactive,inactive,inactive,inactive,inactive,inactive,–,inactive,–,inactive,inactive,inactive,inactive,inactive
CN1CCC(N(Cc2ccccc2)c2ccccc2)CC1,inactive,inactive,inactive,inactive,inactive,inactive,inactive,13.3 µM (active),inactive,inactive,inactive,inactive,inactive,inactive,inactive,inactive
Nc1cnn(-c2ccccc2)c(=O)c1Cl,inactive,inactive,inactive,inactive,inactive,inactive,inactive,inactive,–,inactive,inactive,inactive,inactive,inactive,inactive,inactive
c1coc(-c2nc3ccccc3[nH]2)c1,inactive,28.3 µM (active),inactive,inactive,inactive,7.7 µM (active),inactive,inactive,inactive,inactive,inactive,80 µM (active),inactive,–,inactive,inactive
O=C(CCN1CC1)OCC(CO)(COC(=O)CCN1CC1)COC(=O)CCN1CC1,inactive,inactive,inactive,inactive,inactive,inactive,inactive,inactive,–,inactive,inactive,inactive,–,inactive,inactive,inactive
Nc1cc(Cl)ccc1O,33.3 µM (active),inactive,inactive,inactive,inactive,52.7 µM (active),inactive,inactive,–,–,inactive,inactive,inactive,inactive,inactive,inactive
O=S(=O)(O)C(F)(F)C(F)(F)C(F)(F)C(F)(F)C(F)(F)C(F)(F)F,inactive,inactive,inactive,inactive,inactive,inactive,inactive,inactive,inactive,inactive,inactive,–,inactive,inactive,inactive,inactive

Compound,Potency [1],Potency [2],Potency [3],Potency [4],Potency [5],Potency [6],Potency [7],Potency [8],Potency [9],Potency [10],outcome [11],Potency [12],Potency [13],Potency [14],Potency [15],Potency [16]
Cc1cnc[nH]1,inactive,inactive,inactive,inactive,inactive,inactive,inactive,inactive,–,inactive,inactive,inactive,inactive,inactive,inactive,inactive
COP(=S)(OC)Oc1ccc(S(N)(=O)=O)cc1,inactive,inactive,inactive,inactive,inactive,inactive,inactive,inactive,inactive,inactive,inactive,inactive,–,inactive,inactive,inactive
CNCC(=O)c1ccc(O)c(O)c1,inactive,inactive,inactive,inactive,inactive,inactive,inactive,2.37 µM (active),inactive,–,inactive,inactive,inactive,inactive,inactive,inactive
O=C(Nc1ccccc1)c1ccccc1I,inactive,inactive,inactive,inactive,inactive,61.1 µM (active),inactive,inactive,inactive,inactive,inactive,–,inactive,inactive,inactive,inactive
COC(=O)C(c1ccccc1)C1CCCCN1 (centres undefined),inactive,inactive,inactive,inactive,inactive,inactive,inactive,inactive,inactive,inactive,inactive,inactive,inactive,inactive,inactive,inactive
CNC(=O)Oc1c(C(C)(C)C)cc(C)cc1C(C)(C)C,inactive,inactive,inactive,inactive,inactive,10.9 µM (active),inactive,inactive,inactive,inactive,inactive,inactive,inactive,inactive,inactive,inactive
O=[N+]([O-])c1cccc(O)c1,inactive,inactive,inactive,inactive,inactive,inactive,inactive,inactive,inactive,inactive,inactive,–,inactive,inactive,inactive,inactive
Nc1ccccc1Cl,inactive,inactive,inactive,inactive,inactive,inactive,inactive,inactive,inactive,inactive,inactive,inactive,inactive,inactive,inactive,inactive
COC(=O)c1ccccc1S(=O)(=O)NC(=O)Nc1nc(C)cc(C)n1,inactive,inactive,inactive,inactive,inactive,inactive,inactive,inactive,inactive,inactive,inactive,inactive,inactive,inactive,inactive,inactive
N#CC(Cl)(Cl)Cl,inactive,inactive,inactive,inactive,inactive,inactive,inactive,–,inactive,inactive,inactive,inactive,inactive,inactive,inactive,inactive
CCC1(c2ccccc2)C(=O)NC(=O)NC1=O,inactive,inactive,inactive,inactive,inactive,inactive,inactive,inactive,–,inactive,inactive,inactive,inactive,inactive,inactive,inactive
CN1CCN(C(=O)O[C@H]2c3nccnc3C(=O)N2c2ccc(Cl)cn2)CC1,inactive,inactive,inactive,inactive,inactive,inactive,inactive,inactive,–,inactive,–,inactive,inactive,inactive,inactive,inactive
Nc1cc2c3c(c1)C(c1ccccc1)=N[C@@H](NC(=O)c1cccnc1)C(=O)N3CC2,inactive,inactive,inactive,inactive,inactive,inactive,inactive,inactive,inactive,inactive,inactive,inactive,inactive,inactive,inactive,inactive
Oc1c(Cl)cccc1Cl,inactive,inactive,inactive,inactive,inactive,inactive,inactive,inactive,inactive,inactive,inactive,inactive,–,inactive,inactive,inactive
COP(N)(=S)Oc1ccccc1C(=O)OC(C)C (centres undefined),inactive,inactive,inactive,inactive,inactive,30.6 µM (active),inactive,inactive,inactive,inactive,inactive,inactive,inactive,inactive,inactive,inactive
CC(CCc1ccccc1)NC(C)C(O)c1ccc(O)cc1 (centres undefined),inactive,inactive,inactive,inactive,inactive,inactive,inactive,inactive,inactive,inactive,inactive,inactive,–,inactive,inactive,inactive
C(CCOCC1CO1)COCC1CO1 (centres undefined),inactive,inactive,inactive,inactive,inactive,inactive,inactive,inactive,–,inactive,–,inactive,inactive,–,inactive,inactive
COc1ccc(C(=O)N2CCCC2=O)cc1,inactive,inactive,inactive,inactive,inactive,inactive,inactive,inactive,inactive,inactive,–,inactive,inactive,inactive,inactive,inactive
